In PubChem BioAssay (NCI):
Compounds without any hit were thinned out: in the full panel of roughly 83,000, 20% have a hit.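 48-hour exposure, single concentration, 96-well plates; percent growth endpoint where 0 means no net growth. Active: below 10.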 Values without a mark were called inactive. The source made the active and inactive calls.

Tested on: ACHN renal
Experiment: NCI-60 one-dose screen, 48 h (100 = growth as untreated, 0 = no growth, -100 = all killed)
Conditions: 10 µM unless noted

Compound	growth
COc1ccccc1/C=C/C1=C(C)CCC(c2ccccc2OC)C1C (stereo not given)	13%
COc1cc(OCc2cccc(-c3ccc4c(c3)OCCO4)c2C)cc(OC)c1C=O	48%
COc1ccccc1-c1nc2ccc3[nH]ncc3c2c2c1CCCC2	58.2%
CC(=O)OCCOc1cc(Cl)c(Cl)cc1Cl	103%
CC1(C)CC(=O)C2=C(C1)OC(C(=O)c1ccccc1)C2c1cccc(Oc2ccccc2)c1 (stereo not given)	32.7%
CC1OC(C(=O)N2CCN(CCO)CC2)CC1COC1CCCCC1 (stereo not given)	94.3% [50 µM]
COc1ccccc1NC(=O)n1c(=O)cc(C)c2ccc(O)cc21	110%
COc1ccc2c(c1)C(c1c[nH]c3ccccc13)(c1c[nH]c3ccccc13)CCO2	45%
CC(C)(C)n1cc(-c2ccnc(NCCNS(=O)(=O)c3cccc4ccccc34)c2)c(-c2cccc(O)c2)n1	70.1%
COc1cc(C2=Nc3c(N)nc(N)nc3NC(c3cccc(Nc4ccnc5cc(C(F)(F)F)ccc45)c3)C2)cc(OC)c1OC (stereo not given)	96.8%
Nc1nc(=O)n([C@H]2CC=C(CO)O2)cc1F	110%
CS(=O)(=O)c1ccc(/C(=N/NC(N)=S)c2ccc(F)cc2)cc1	100%
O=c1n(C2OC(CO)C(O)C2O)ccc2nccn12 (stereo not given)	104%
Cc1c(N2CCCCC2)[nH]c2ccccc12	115%
O=C1CCc2c(sc3[nH]c(=S)n(-c4cc(C(F)(F)F)cc(C(F)(F)F)c4)c(=O)c23)C1	3.08% (active)
